Screening data: PubChem BioAssay, National Center for Advancing Translational Sciences (NCATS)
VACV Venus inh: vaccinia inhibition (Venus reporter); Vaccinia virus Venus reporter expression, fluorescence; Potency, µM (top dose mostly 36.5 µM), usual class: inhibitors; actives 0.46% (n = 330,000); AID 720580; calls by dose curve; tested in A549 cells; also: nearly all actives have a fitted effect of over 30% in size
MARV entry inh: blocks Marburg virus binding to or entry into cells | Potency, µM (highest dose often 37.8 µM), most hits filed as inhibitors | Marburg virus pseudotyped entry inhibition, cell reporter | AID 540276 | actives 1.8% (n = 300,000); calls by dose curve; tested in HEK293 cells
VACV mCherry inh: inhibitors of vaccinia virus infection (mCherry reporter signal); Vaccinia virus mCherry reporter infection, fluorescence; AID 720579; actives 0.63% (n = 310,000); Potency, µM (highest dose often 36.5 µM), usual class: inhibitors; calls by dose curve; tested in A549 cells; also: nearly all actives have a fitted effect of over 35% in size
HCMV antiviral: inhibitors of human cytomegalovirus. HFF cells, HCMV-luciferase reporter, 72 h; active compounds read low. activity change, negative = inhibition, % at 57.5 µM. actives 4.5% (n = 410,000); in the data active = activity change below about -60%; inconclusive = no clear call, values can overlap the other calls; inactive = above about -39%
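Two-dose cell screen: HFF monolayers treated with compounds and infected with luciferase-expressing HCMV at 1 PFU/cell, 72 h at 37C, then lysed for luciferase measurement.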
Lassa entry inh: blocks Lassa virus binding to or entry into cells; Lassa virus pseudotype entry inhibition, cell reporter; Potency, µM (titrated, usually from 37.9 µM), most hits filed as inhibitors; actives 1.2% (n = 300,000); AID 540256; calls by dose curve; tested in HEK293 cells; also: nearly all actives have a fitted effect of over 50% in size
FMDV inh: blocks foot and mouth disease virus. actives 1.2% (n = 410,000). Potency, µM (series often up to 57.9 µM), most hits filed as inhibitors. FMDV antiviral cell-based qHTS; calls by dose curve; tested in HEK293T cells; also: read-out not given here; nearly all actives have a fitted effect of over 45% in size
Hits are given with their value; n = inactive; u = inconclusive; x = not tested or not shown. Sampled rows, rich in hits. Any-hit rate of the full collection: about 6.5%.

SMILES	VACV Venus inh	MARV entry inh	VACV mCherry inh	HCMV antiviral	Lassa entry inh	FMDV inh
CC(C)n1c(-c2ccc(C(C)(C)C)cc2)n[nH]c1=S	x	n	x	-72	n	u
COc1ccc(C2=CC(c3ccc(OC)c(OC)c3)NC(=S)N2)cc1 (configuration not stated)	n	n	u	n	n	n
Cc1c(NC(=O)c2ccc3c(c2)OCO3)cccc1-c1nc2ccccc2o1	n	21µM	n	n	21µM	n
CCc1cccc(C)c1NC(=O)CCCn1c(C)c2cnn(-c3ccccc3)c(=O)c2c1C	n	u	n	n	n	n
C=CC(=O)Nc1cccc(Oc2ccnc(Nc3ccc(N4CCN(C)CC4)cc3)n2)c1	3.5µM	n	u	n	x	n
Cn1cccc1C(=O)NC(=O)COC(=O)c1ccc(S(C)(=O)=O)c([N+](=O)[O-])c1	n	u	n	x	u	32µM
CCC(=O)N1N=C(c2cccs2)CC1c1ccc(C)cc1 (configuration not stated)	x	x	x	n	x	n
Cc1ccc2nc(-c3ccc(NC(=O)COC(=O)c4ccc(Br)o4)cc3)sc2c1	n	u	n	n	5.62µM	u
CCOC(=O)CN1C(C(=O)c2ccccc2)=C(OC(=O)c2ccccc2)c2ccccc2S1(=O)=O	n	n	n	n	n	n
CCOC(=O)C(=Cc1ccc(-n2cncn2)cc1)C(=O)OCC	u	u	u	-100	11µM	28µM
CCOCCCNC(=S)N1CCN(c2nc(-c3ccccc3)cs2)CC1	x	x	x	-86.1	x	u
COc1ccc(CNC(=O)Cn2ncc3c([nH]c4ccccc43)c2=O)cc1	n	x	n	n	n	n
CC(C)c1ccc(N2C(=O)CSC23C(=O)N2CCCc4cccc3c42)cc1 (configuration not stated)	x	n	x	-110.6	n	n
CCN(CC)CCC(=O)Nc1ccc2c(c1)N(C(=O)CN(CC)CC)c1ccccc1CC2	n	6.31µM	x	n	u	n
C/C(=N\N1CCCCC1c1cccnc1)c1c(O)n(C2CCCCC2)c(=S)[nH]c1=O (configuration not stated)	n	15µM	u	-103	u	n
C=CCSc1nc2ccccc2n1C(=O)/C=C/c1ccc(OC)c(OC)c1	x	u	x	-103	8.2µM	u
Cc1nc2cnc(N3CCN(C)CC3)nc2n(-c2ccccc2)c1=O	x	x	x	x	x	n
Cn1ncc([N+](=O)[O-])c1C(=O)Nc1nccs1	n	n	n	-64	n	n
c1cc(NC2CC2)nc(-c2ccoc2)n1	x	x	x	x	x	n
Cc1cccc(C(=O)Nc2ccccc2NC(=O)c2cccc(C)c2)c1	n	n	n	-61	n	n
O=C(/C(=C/c1ccncc1)n1ccnc1)c1ccc(Cl)cc1Cl	x	x	x	u	x	22µM
CCOC(=O)CNc1nc(-c2ccncc2)nc2ccccc12	n	11µM	n	n	n	n
C[C@H]1[C@@H](NS(=O)(=O)c2ccc([N+](=O)[O-])cc2)CC[C@@]23CCCN2C(=O)CCC[C@@H]13	x	x	x	n	x	x
O=C(Cc1ccccc1)N1CCc2[nH]nc(-c3ccccc3)c2C1	n	u	n	n	11µM	n
COc1ccc(CCCc2nnc(SCC(=O)Nc3cc(F)ccc3C)o2)cc1	n	n	n	n	n	n
SMILES	VACV Venus inh	MARV entry inh	VACV mCherry inh	HCMV antiviral	Lassa entry inh	FMDV inh
CCC[C@H]1[C@@H](NS(=O)(=O)c2cn(C)cn2)CC[C@@]23CCCN2C(=O)CCC[C@@H]13	x	x	x	n	x	x
COc1ccccc1C1CN(CCNC(=O)c2cscn2)Cc2ccccc2O1 (configuration not stated)	n	x	n	x	x	n
CCCCCC(=O)N/N=C(\C)c1ccc(NC(=O)c2ccco2)cc1	n	n	n	n	3.55µM	n
CCOc1ccc(CNC(=O)CN2C(=O)CSc3c2c(C)nn3-c2ccccc2)cc1	n	x	n	n	n	n
CC(C)c1ccc(NC2(C#N)C(=O)Nc3ccccc32)cc1 (configuration not stated)	n	n	x	-71.7	n	n
Cc1noc(/C=C/N(C)C)c1S(=O)(=O)N1CCCC(C(=O)NCc2ccccc2Cl)C1 (configuration not stated)	x	n	x	-98	n	n
CCOc1ccc(N2C(=O)C(=O)/C(=C(/O)c3ccccc3)C2c2ccccc2[N+](=O)[O-])cc1 (configuration not stated)	n	u	n	-73.0	n	n
Cc1ccc(C(=O)NCC(=O)OCc2cc(=O)n3c(C)csc3n2)cc1	n	x	n	n	n	n
COC(=O)[C@@H]1CCCN1C(=O)c1c(OC)cc(=O)n2c1CCN(Cc1c(C)[nH]c3ccccc13)CC2	n	x	n	x	x	n
CCOC(=O)c1c(C)[nH]c(C(=O)OC/C(O)=C(\C#N)c2nc3ccccc3[nH]2)c1C	n	n	n	x	n	n
O=C(Nc1ccc(F)cc1)Nc1ccccc1N1CCCCC1	x	x	x	-71	x	u
CCOC(=O)c1cnc(SCc2ccc(C(C)(C)C)cc2)nc1N	x	n	x	n	4.1µM	n
NS(=O)(=O)c1ccc(CCNc2ccn3nc(-c4ccc(OCCN5CCOCC5)cc4)cc3n2)cc1	n	x	n	-100	x	n
O=S(=O)(c1ccccc1)N1CCN(c2ncnc3sc(-c4ccccc4)cc23)CC1	n	u	n	n	n	u
O=C(NNC(=O)c1ccccc1OCc1ccccc1)c1ccccc1F	n	n	n	n	n	n
CNS(=O)(=O)c1cn(CC(=O)N2CCN(c3ccc(C(C)=O)cc3)CC2)cc1S(=O)(=O)NC	n	x	n	n	n	n
COc1ccc(CN(C)C(=O)c2cccc(C(=O)N(C)Cc3ccc(OC)cc3)c2)cc1	x	n	x	-71.3	x	n
Cc1ccc(NC(=O)CSc2nc3ccccc3c3nc(CCn4c(C)nc5ccccc54)nn23)cc1F	u	x	u	n	n	n
CCn1c(/C=C/N(C(C)=O)c2ccccc2)[n+](CCCS(=O)(=O)[O-])c2cc(Cl)c(Cl)cc21	n	n	n	n	n	n
O=c1[nH]c2cc3c(cc2cc1C(c1nnnn1Cc1ccccc1)N1CCCCCC1)OCCO3 (configuration not stated)	x	u	x	n	u	n
COc1ccc(CN2CCCC(n3cc(C(=O)N4CCCCC4)nn3)C2)c(OC)c1 (configuration not stated)	n	x	n	x	x	n
CC(=O)O[C@H]1C[C@@H](n2cnc3c(Cl)ncnc32)[C@@H]2OC(C)(C)O[C@@H]21	x	x	x	n	x	x
CCCCOc1ccc(Cl)cc1CSc1n[nH]c(C)n1	n	0.21µM	n	n	n	u
O=C(c1csnn1)N1CCC2(CCCN(c3ncccn3)C2)CC1	x	x	x	x	x	n
CCOc1ccc(CSC2=NCCN2)cc1[N+](=O)[O-]	u	3.98µM	n	n	u	n
SMILES	VACV Venus inh	MARV entry inh	VACV mCherry inh	HCMV antiviral	Lassa entry inh	FMDV inh
ClCCN(CCCl)c1ccc(C=Nc2ccc(/C=C/c3ccncc3)cc2)cc1	n	x	n	x	x	x
Cc1csc(NC(=O)CSc2nnc(-c3ccccc3)o2)n1	n	u	n	n	u	n
COc1ccccc1CCc1nc2ccccc2n1C1CCN(C(=O)c2cn3ccsc3n2)CC1	n	x	n	x	x	n
Cc1ccc(-c2nnc(Sc3nc4ccccc4o3)c3ccccc23)cc1	10µM	n	10µM	n	n	n
COc1ccc(OC)c(Nc2nc(-c3ccncc3)nc3ccccc23)c1	n	u	n	n	u	u
CCOc1ccc([C@H]2C[C@H](c3ccccc3)Nc3nc(N)nn32)cc1	x	n	x	x	x	x
CN1CCN(c2ccc(C(F)(F)F)cc2NC(=O)c2ccco2)CC1	n	10µM	n	n	n	n
